# Results: PubChem BioAssay (NCI)
# The panel holds about 83,000 compounds, 20% with a hit somewhere; the sample as a whole holds those more often.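 Cells were grown in 96-well plates and exposed to the test compound at a single concentration for 48 hours; results are reported as percent growth, with values below 10 considered active.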 Values without a mark were called inactive. Calls of active or inactive are those of the source.
# System: OVCAR-3 ovarian
# Assay: NCI-60 one-dose screen, 48 h (100 = growth as untreated, 0 = no growth, -100 = all killed)
# Settings: 10 µM unless noted
row,SMILES,growth
1,C=C(C)[C@@H]1CC[C@]2(C(=O)N3CCN(C)CC3)CC[C@]3(C)[C@H](CC[C@@H]4[C@@]5(C)CC(=C/c6ccncc6)/C(=N/O)C(C)(C)[C@@H]5CC[C@]43C)[C@@H]12,75.2%
2,Fc1ccc2[nH]cc(-c3nonc3-c3c[nH]c4ccc(Br)cc34)c2c1,34.3%
3,O=C1c2c(c3c4ccc(Br)cc4oc3c3[nH]c4ccccc4c23)C(=O)N1O,21.3%
4,NC(=O)CCC(C(=O)O)N1C(=O)c2ccc(O)cc2C1=O (configuration not stated),97.6%
5,COc1ccc2nc(NC(=O)CSc3nnc4n3S(=O)(=O)c3ccccc3N4C)sc2c1,112%
6,C=C(C)[C@@H]1CC[C@]2(C(=O)NCC#CCN3CCN(C)CC3)CC[C@]3(C)[C@H](CC[C@@H]4[C@@](C)(CCC#N)[C@H](C(=C)C)CC[C@]43C)[C@@H]12,54.2%
7,Cc1nnc(-n2c(O)cc(=O)n(-c3ccccc3)c2=S)nc1/C=C/c1ccc(N(C)C)cc1,44.3%
8,C/C(=N\NC(=O)c1ccccc1O)c1cccc(/C(C)=N/NC(=O)c2ccccc2O)n1,9.77% (active)
9,O=C1c2cc(Cl)ccc2S(=O)(=O)c2c(NCCCNCCO)nc3ccccc3c21,-91.9% (active)
10,Cc1cc2c(O)c(-c3cc(Cl)ccc3Cl)c3sc(=O)oc3c2cc1C,29.8%
11,O=C(Nc1ccc(NC(=O)c2cc(=O)[nH]c3ccccc23)cc1)Nc1cccc(C(F)(F)F)c1,63.9%
12,c1ccc(C2=NN[C@H](c3cn(-c4ccccc4)nc3-c3ccccc3)C2)cc1,2.11% (active)
13,O=C(CCCCC1CCSS1)Nc1ncnc2n[nH]c(-c3ccc(Oc4ccccc4)cc3)c12 (configuration not stated),116%
14,COc1cc(OC)cc(C2=C3CC[C@@H]4[C@H](CC[C@]5(C)C(=O)CC[C@@H]45)C3=CC3C(O)c4cccnc4N4C(=O)COC234)c1 (some centres not stated),115%
15,Cc1cnc(C(=O)NNc2nc3sc4c(c3c(=O)n2C)C(C)CCC4)cn1 (configuration not stated),-2.78% (active)
16,C=C(CNCCc1ccc(O)cc1)[C@@H]1CC[C@]2(CO)CC[C@]3(C)[C@H](CC[C@@H]4[C@@]5(C)CCC(NCCO)C(C)(C)[C@@H]5CC[C@]43C)[C@@H]12 (some centres not stated),-41.7% (active)
17,COc1ccc(/C=N/C2=C(C#N)C(c3cccc(Cl)c3)c3c(ccc4ccccc34)O2)cc1 (configuration not stated),12.5%
18,CCc1ccc(Oc2cn[nH]c2-c2ccc(OCCc3ccc(F)cc3)cc2O)cc1,89.4%
19,O=C(/C=C/c1cn(-c2ccccc2)nc1-c1ccc([N+](=O)[O-])cc1)c1ccc(Cl)cc1,10.6%
20,CO[C@H]1/C=C(/C)CCC[C@H](C)[C@H](O)[C@@H](C)C(=O)C(C)(C)[C@@H](O)CC(=O)O[C@@H]1/C(C)=C/c1csc(C)n1,-49.9% (active)
21,Clc1ccc(CNc2c3ccccc3nc3ccccc23)cc1,51.1%
22,CCCCN[C@H]1CC[C@@]2(C)[C@@H](CC[C@@]3(C)[C@H]2[C@H](O)C[C@H]2/C(=C(\CCC=C(C)C)C(=O)OC)[C@@H](OC(C)=O)C[C@@]23C)[C@@H]1C,106%
23,N#Cc1c(NC(=O)c2ccccc2)sc2c1CCC(=O)C2,-4.44% (active)
24,O=[N+]([O-])c1ccc(N/N=C(/C(=N/Nc2ccc([N+](=O)[O-])cc2)c2ccccc2)c2ccccc2)cc1,120%
25,Oc1c(Cl)cc(Cl)c2ccc(Cn3cc(-c4cc(C(F)(F)F)cc(C(F)(F)F)c4)nn3)nc12,-4.28% (active)
26,COc1cc(-c2cc(-c3ccc(N(C)C)cc3)nc(N3CCC(O)CC3)c2C#N)cc(OC)c1OC,-14.6% (active)
27,Cc1nn(-c2ccccc2)c(Oc2ccccn2)c1-c1nc2ccccc2s1,102%

# System: HS 578T breast
# Assay: as above
# Settings: 10 µM unless noted
row,SMILES,growth
1,CC(C)CCC[C@@H](C)[C@H]1CC[C@H]2[C@@H]3CC=C4C[C@@H](C(C(=O)O)C(=O)O)CC[C@]4(C)[C@H]3CC[C@]12C,-12.7% (active)
2,CCN1CCN(c2cc(C(=O)Nc3nc(-c4cc(OC)c(OC)c(OC)c4)cs3)cc(C(F)(F)F)c2)CC1,68.1%
3,N#Cc1nn(-c2cc(=O)[nH]c3ccc(Cl)cc23)c(N)c1C#N,103%
4,CN(C)CCCn1c2c(c3ncccc3c1=O)C(=O)c1ccccc1-2,75.8%
5,COc1cc(-c2nc3cc(Cl)c(Cl)cc3[nH]2)ccc1OCC(=O)N=Nc1c(O)[nH]c2ccc([N+](=O)[O-])cc12,68.2%
6,C=CC(=O)NCc1ccc(Nc2nccc(-c3ccc(N4CCCC4)c(C#N)c3)n2)cc1,25.4%
7,CSc1nnc(-c2cnn3c2NC(c2ccccc2)C3)n1-c1ccc(C(F)(F)F)cc1 (configuration not stated),64.7%
8,N=C(N)c1ccc(-c2ccc(-c3ccc(Cl)cc3)s2)nc1,67.5%
9,O=C(OCc1ccc2c(Cl)cc(Cl)c(O)c2n1)n1cncn1,67.4%
10,Cn1ccc2c3c(ccc21)CC3=O,121%
11,O=C1c2ccc3c4ccc5c6c(ccc(c7ccc(c2c37)C(=O)N1CCC[P+](c1ccccc1)(c1ccccc1)c1ccccc1)c64)C(=O)N(CCC[P+](c1ccccc1)(c1ccccc1)c1ccccc1)C5=O,81.2%
12,CCn1c(=S)[nH]c2c(=O)n(C)c(=O)n(C)c21,160%
13,N#CC1=C(N)Oc2c(sc3c(F)cccc23)C1c1ccc(F)cc1 (configuration not stated),24.6%
14,C=C(C)[C@@H]1CC[C@]2(C(=O)N3CCN(C)CC3)CC[C@]3(C)[C@H](CC[C@@H]4[C@@]5(C)CC(=C/c6ccncc6)/C(=N/O)C(C)(C)[C@@H]5CC[C@]43C)[C@@H]12,87.5%
15,Fc1ccc2[nH]cc(-c3nonc3-c3c[nH]c4ccc(Br)cc34)c2c1,39.5%
16,O=C1c2c(c3c4ccc(Br)cc4oc3c3[nH]c4ccccc4c23)C(=O)N1O,18%
17,NC(=O)CCC(C(=O)O)N1C(=O)c2ccc(O)cc2C1=O (configuration not stated),107%
18,COc1ccc2nc(NC(=O)CSc3nnc4n3S(=O)(=O)c3ccccc3N4C)sc2c1,89.8%
19,C=C(C)[C@@H]1CC[C@]2(C(=O)NCC#CCN3CCN(C)CC3)CC[C@]3(C)[C@H](CC[C@@H]4[C@@](C)(CCC#N)[C@H](C(=C)C)CC[C@]43C)[C@@H]12,65.5%
20,Cc1nnc(-n2c(O)cc(=O)n(-c3ccccc3)c2=S)nc1/C=C/c1ccc(N(C)C)cc1,47.8%

row,SMILES,growth
1,C/C(=N\NC(=O)c1ccccc1O)c1cccc(/C(C)=N/NC(=O)c2ccccc2O)n1,69.3%
2,O=C1c2cc(Cl)ccc2S(=O)(=O)c2c(NCCCNCCO)nc3ccccc3c21,-2.81% (active)
3,Cc1cc2c(O)c(-c3cc(Cl)ccc3Cl)c3sc(=O)oc3c2cc1C,76.4%
4,O=C(Nc1ccc(NC(=O)c2cc(=O)[nH]c3ccccc23)cc1)Nc1cccc(C(F)(F)F)c1,50.8%
5,c1ccc(C2=NN[C@H](c3cn(-c4ccccc4)nc3-c3ccccc3)C2)cc1,-7.83% (active)
6,O=C(CCCCC1CCSS1)Nc1ncnc2n[nH]c(-c3ccc(Oc4ccccc4)cc3)c12 (configuration not stated),117%
7,COc1cc(OC)cc(C2=C3CC[C@@H]4[C@H](CC[C@]5(C)C(=O)CC[C@@H]45)C3=CC3C(O)c4cccnc4N4C(=O)COC234)c1 (some centres not stated),90.1%
8,Cc1cnc(C(=O)NNc2nc3sc4c(c3c(=O)n2C)C(C)CCC4)cn1 (configuration not stated),34.2%
9,C=C(CNCCc1ccc(O)cc1)[C@@H]1CC[C@]2(CO)CC[C@]3(C)[C@H](CC[C@@H]4[C@@]5(C)CCC(NCCO)C(C)(C)[C@@H]5CC[C@]43C)[C@@H]12 (some centres not stated),-61.1% (active)
10,COc1ccc(/C=N/C2=C(C#N)C(c3cccc(Cl)c3)c3c(ccc4ccccc34)O2)cc1 (configuration not stated),15.9%
11,CCc1ccc(Oc2cn[nH]c2-c2ccc(OCCc3ccc(F)cc3)cc2O)cc1,93.1%
12,O=C(/C=C/c1cn(-c2ccccc2)nc1-c1ccc([N+](=O)[O-])cc1)c1ccc(Cl)cc1,-12% (active)
13,CO[C@H]1/C=C(/C)CCC[C@H](C)[C@H](O)[C@@H](C)C(=O)C(C)(C)[C@@H](O)CC(=O)O[C@@H]1/C(C)=C/c1csc(C)n1,-21.3% (active)
14,Clc1ccc(CNc2c3ccccc3nc3ccccc23)cc1,53.8%
15,CCCCN[C@H]1CC[C@@]2(C)[C@@H](CC[C@@]3(C)[C@H]2[C@H](O)C[C@H]2/C(=C(\CCC=C(C)C)C(=O)OC)[C@@H](OC(C)=O)C[C@@]23C)[C@@H]1C,87.3%
16,N#Cc1c(NC(=O)c2ccccc2)sc2c1CCC(=O)C2,23.3%
17,O=[N+]([O-])c1ccc(N/N=C(/C(=N/Nc2ccc([N+](=O)[O-])cc2)c2ccccc2)c2ccccc2)cc1,101%
18,Oc1c(Cl)cc(Cl)c2ccc(Cn3cc(-c4cc(C(F)(F)F)cc(C(F)(F)F)c4)nn3)nc12,94.9%
19,COc1cc(-c2cc(-c3ccc(N(C)C)cc3)nc(N3CCC(O)CC3)c2C#N)cc(OC)c1OC,17%
20,Cc1nn(-c2ccccc2)c(Oc2ccccn2)c1-c1nc2ccccc2s1,110%
